IMPase inh: qHTS Assay for Identifying the Cell-Membrane Permeable IMPase Inhibitors | CHO-M1 cells, IP1 accumulation, HTRF TR-FRET ratio | inhibition (IP1 accumulation), % at 46.1 µM | 120,000 tested, under 10 active; active means well fitted curve in the direction sought with a large enough effect in the signal ratio, not every such curve was filed as active; inconclusive means small, poorly fitted or top-dose-only effect, or a change in a side signal; inactive means no such curve, though single readings can be large or run the other way; the % refers to the signal ratio;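 further: cells stimulated with carbachol in lithium chloride buffer; plate controls were DMSO basal wells for no effect and reference inhibitor wells for full effect; higher means more IMPase inhibition seen as more IP1 and lower FRET ratio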
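The IP-One HTRF competitive assay in carbachol-stimulated CHO-M1 cells quantifies cellular IP1. Compounds spanned up to 46 uM final, and activity is expressed as AC50 from concentration-response fits of the ratio and donor data.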
12-hLO inh: qHTS Assay for Inhibitors of 12-hLO (12-human lipoxygenase). Polyunsaturated fatty acid lipoxygenase ALOX12 (Homo sapiens), P18054. purified 12-hLO, xylenol orange hydroperoxide absorbance. Potency, µM (doses to about 57.1 µM), for the others: at the top dose activity change, negative = inhibition, usual class: inhibitors. 0.12% of 150,000 active. AID 1452, 2008; further: potency means the concentration at half of the fitted maximal effect; nearly all actives have a fitted effect of over 55% in size
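Purified human 12hLO (150 nM final) was preincubated with compounds for 15 min at room temperature in 25 mM Hepes pH 7.0, 0.01% Triton X-100, then reacted with 40 uM arachidonic acid for 30 min. Hydroperoxide was detected with ferrous iron/xylenol orange.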
ALOX15B inhib: qHTS Assay for Inhibitors of 15-hLO-2 (15-human lipoxygenase 2) | Polyunsaturated fatty acid lipoxygenase ALOX15B (Homo sapiens), O15296 | purified 15hLO-2, xylenol orange hydroperoxide absorbance | Potency, µM (titrated, usually from 57.1 µM), for the others: at the top dose activity change, negative = inhibition, actives largely listed as inhibitors | 0.56% of 110,000 active; further: potency means the concentration at half of the fitted maximal effect; nearly all actives have a fitted effect of over 60% in size
Target sequence (O15296 whole entry, looked up): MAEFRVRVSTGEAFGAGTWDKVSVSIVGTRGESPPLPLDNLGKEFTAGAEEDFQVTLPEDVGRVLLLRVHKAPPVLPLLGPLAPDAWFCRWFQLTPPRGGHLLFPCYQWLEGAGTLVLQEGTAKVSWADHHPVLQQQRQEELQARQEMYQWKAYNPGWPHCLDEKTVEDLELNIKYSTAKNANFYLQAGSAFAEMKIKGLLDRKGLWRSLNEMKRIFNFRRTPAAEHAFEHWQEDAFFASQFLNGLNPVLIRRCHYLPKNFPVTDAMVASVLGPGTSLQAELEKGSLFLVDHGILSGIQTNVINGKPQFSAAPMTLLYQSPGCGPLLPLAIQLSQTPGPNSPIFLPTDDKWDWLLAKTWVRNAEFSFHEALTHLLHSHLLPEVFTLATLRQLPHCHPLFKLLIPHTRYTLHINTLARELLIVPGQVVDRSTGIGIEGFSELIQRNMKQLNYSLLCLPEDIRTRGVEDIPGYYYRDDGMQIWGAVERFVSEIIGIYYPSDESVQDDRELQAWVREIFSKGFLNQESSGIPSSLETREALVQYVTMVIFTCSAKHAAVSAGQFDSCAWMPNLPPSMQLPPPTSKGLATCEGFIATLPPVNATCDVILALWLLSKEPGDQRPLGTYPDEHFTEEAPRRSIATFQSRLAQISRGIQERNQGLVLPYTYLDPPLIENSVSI
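Read-out: hydroperoxide product oxidises ferrous iron, measured as xylenol orange complex via the 573-to-405 nm absorbance ratio after 30 min. Reaction: 50 nM enzyme, 15 min compound preincubation, 45 uM arachidonic acid, 90 min RT, Hepes pH 7.5 with Triton X-100.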
IMPase Li cell: qHTS Assay for Identifying the Cell-Membrane Permeable IMPase Inhibitors: Potentiation with Lithium | Potency, µM (highest dose often 59.4 µM), for the others: at the top dose activity, negative = IMPase inhibition, usual class: inhibitors | CHO-M1 cells, IP1 TR-FRET (IP-One), carbachol + lithium | 0.35% of 210,000 active;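 further: IP1 builds up when IMPase is blocked and the TR-FRET signal falls; potency means the concentration at half of the fitted maximal effect; plate controls were basal vehicle for no effect and high inhibitor control for full effect; nearly all actives have a fitted effect of over 50% in size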
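Steps: plate 2000 CHO-M1 cells per well and culture 16–30 h; add compound and lithium; incubate 30 min, 37C; add d2-IP1 tracer and Eu cryptate anti-IP1 antibody in lysis buffer; read after 10 min at room temperature.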
PNC assembly inh: High Content Assay for Compounds that inhibit the Assembly of the Perinucleolar Compartment. PC3M PTB-GFP, PNC prevalence imaging, 16 h; hits give low values. activity change (PNC), negative = inhibition, % at 10 µM. 3.1% of 140,000 active. AID 2417, 2010;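 active means readout at or below -70, meaning at least 70% loss of cells showing the perinucleolar compartment, a nuclear body marking cancer cells; inconclusive means readout between -30 and a set limit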;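 further: plate controls were DMSO wells for no effect and camptothecin positive control wells for full effect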
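Compounds are pinned in duplicate onto adhered PC3M cells stably expressing GFP-tagged PTB and incubated 16 h at 37 C. Cells are then fixed, nuclei stained with Hoechst, and PNC-positive cells counted.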
The depositor's hits bear a star; u = inconclusive; x = no result given; [ ] = dose if it differs, or a comment. The full list was thinned out, with hits kept by preference. Unless noted, the call rests on the fitted dose curve; in most records, active means well fitted curve in the direction sought with a large enough effect; inconclusive means small, poorly fitted or top-dose-only effect, or another doubt; inactive means no such curve, though single readings can be large; an effect the other way counts as inactive or inconclusive. Unless noted, on the % scale 0 is the no-effect control and ±100 the full control effect.

SMILES | IMPase inh | 12-hLO inh | ALOX15B inhib | IMPase Li cell | PNC assembly inh
Cn1c(=O)[nH]c(=O)c2c1nc(NCCO)n2CC(O)COc1ccccc1 (stereo not given) | -3 | x | x | x | x
Cc1cc2ncc(-c3ccc(Cl)cc3)c(N)n2n1 | 11 | 1% | 7% | 28%[38.3 µM] | -108*
CC(C)C(NC(=O)C12CC3CC(CC(C3)C1)C2)C(=O)NC1=NCCS1 (stereo not given) | 4 | 0% | 6% | -7%[38.3 µM] | 33
O=CNc1ncn[nH]1 | x | 0%[11.4 µM] | 7%[11.4 µM] | 14% | x
O=S(=O)(c1cccc2c(S(=O)(=O)N3CCCC3)cccc12)N1CCCC1 | 5 | 5% | -6% | 12%[38.3 µM] | -129*
CN(Cc1ccccc1)C(=S)NC(=O)c1ccc(-c2ccccc2)cc1 | 3 | 4% | x | 10µM* | u
COc1ccc(-c2nc3cnc(OC)nc3n(C)c2=O)cc1 | x | x | -2% | 12% | x
CC(=O)c1c(N2CCOCC2)nc(=S)n(-c2ccc([N+](=O)[O-])cc2)c1C | -11 | -1% | 4% | 11%[38.3 µM] | -113*
COc1ccc(S(=O)(=O)N2CCOCC2)cc1NC(=O)COC(=O)c1ccc(C)s1 | x | x | x | 31% | x
Cc1sc2ncn(CC(=O)NCc3ccccn3)c(=O)c2c1S(=O)(=O)N1CCOCC1 | -1 | 6% | x | -1% | -100*
CCOC(=O)c1sc2nc(C)nc(SCC(=O)NC(C)CCc3ccccc3)c2c1C (stereo not given) | x | -9% | x | 10µM* | 15
COC(=O)CC1c2ccccc2C=C(/C=C/c2ccc3c(c2)OCO3)N1C(=O)OC (stereo not given) | x | -11%[11.4 µM] | x | 15% | x
O=c1c(-c2ccccc2)nc2cnc(N3CCOCC3)nc2n1CCc1ccccc1 | x | x | 4% | -14% | x
COc1cc2oc(=O)c3c4c(cc5ccc(c1CCN(C)C)c2c53)OCO4 | x | x | x | 12% | x
O=S(=O)(NCCNC/C=C\c1ccc(Br)cc1)c1cccc2cnccc12 | 8 | -9% | 46% | x | x
O=C(O)CSc1ccc(N=C=S)cc1 | x | 1%[11.4 µM] | -6%[11.4 µM] | -5% | x
C=CC(=O)CC | x | 1% | 6% | 2% | x
COc1ccc(OCc2nnnn2-c2ccccc2)cc1 | 7[1.84 µM] | 3% | -11%[11.4 µM] | 11%[38.3 µM] | -93*
COc1cccc(C(=O)COc2ccc3c(C)c(Cc4ccccc4)c(=O)oc3c2C)c1 | x | -2% | x | 3% | -100*
CCCC[C@@H]1C[C@H]1C(NC(=O)c1ccco1)c1ccccc1 (stereo not given in full) | x | -6% | -13% | 13% | x
Cc1nn(Cc2ccc(C(=O)n3cccn3)o2)c(C)c1Br | -6 | 5% | x | 10% | -11
O=C(NCCc1ccncc1)Nc1ccccc1 | 6 | -3% | x | 0% | -100*
N=C(C[C@@H](O)COc1ccccc1-c1ccccc1)N1CCCCC1 | 13 | -3% | 50% | 19% | x
OC[C@H]1O[C@@H](n2cnc3c(NC4CCCC4)ncnc32)[C@H](O)[C@@H]1O | x | 0% | x | 4% | -115*
CCc1cc2c(=O)c(-c3nc4ccccc4n3C)c(C(C)C)oc2c(CN2CCN(C)CC2)c1O | 3 | 0% | x | 8% | -104*
SMILES | IMPase inh | 12-hLO inh | ALOX15B inhib | IMPase Li cell | PNC assembly inh
Clc1ccc(Sc2cnc3ccccc3n2)cc1 | -26 | -12% | 3% | u | 37
COc1cccc(C2CC(=O)Nc3cc4c(cc32)OCO4)c1OC(C)C (stereo not given) | 1 | x | x | x | x
Cc1ccccc1C1CC(=O)Oc2cc(C)c(Cl)c(C)c21 (stereo not given) | x | -2%[0.00818 µM] | -3%[0.0915 µM] | 21% | x
COc1ccc(N2CSC3=C(C#N)C(c4cccs4)CC(=O)N3C2)cc1 (stereo not given) | -14 | u | 20µM* | 13µM* | u
CC(C)NC(=O)N1CC2(CCN(C(=O)c3ccncc3)CC2)C1 | x | -1% | 1% | 3% | x
COC(=O)c1ccccc1OCCOCCOc1cccc2cccnc12 | x | 0% | x | 0% | u
CC(=O)Nc1ccc(OC(=O)c2ccc(Cl)cc2)cc1 | x | -3% | x | -6% | -80*
CCN1C(=O)N[C@@H](c2cccs2)C(C(=O)OC)=C1C | x | 1%[11.4 µM] | x | -5% | x
Cc1ccccc1NC(=O)C1CCN(c2cc(-c3ccccc3)nc3ncnn23)CC1 | -9 | 2% | x | 8.9µM* | -114*
Cc1ccc(CNC(=O)CSc2n[nH]c(N)n2)cc1 | 4 | -2% | 1%[2.29 µM] | 14%[38.3 µM] | -93*
O=C(NCCSc1c(-c2ccccc2)[nH]c2ccccc12)c1cc2ccccc2oc1=O | x | 0% | x | 8% | -86*
CCCCC(=O)NCCc1cc2ccc(OC)cc2[nH]c1=O | -2 | 1% | x | -6% | -100*
COc1ccc(CN2CCN(C(=O)c3cc(OC)c(OC)c(OC)c3)CC2)cc1OC | 1 | -3% | x | 1% | -100*
CCOC(=O)N1CCN(C(=O)C2CCN(CC3CCCCC3)CC2)CC1 | x | 1% | x | 9% | -114*
Cc1cccc(N(CC(=O)NC2CCCCC2)C(=O)Cn2nnc(-c3ccc(C)o3)n2)c1 | x | x | x | 3% | x
O=C(NCc1cccnc1)/C(=C\c1ccc(-c2ccc(Cl)c(Cl)c2)o1)S(=O)(=O)c1ccccc1 | 14 | 3% | x | 8% | -81*
COc1cccc(-c2cc(C(F)(F)F)n3ncc(C(=O)OC(C)C)c3n2)c1 | 11 | x | x | x | x
CCOC(=O)C(NC(=O)c1ccccc1)(N1CCCC1=O)C(F)(F)F (stereo not given) | 2 | -1% | 2% | -14%[38.3 µM] | -85*
CCOC(=O)C1CCCN(Cc2ccccc2F)C1 (stereo not given) | 3 | -10% | -9% | -3%[38.3 µM] | -89*
O=C(CN1C(=O)c2cccc3cccc(c23)C1=O)N1CCN(c2ccccn2)CC1 | x | -1% | x | -4% | -104*
CC1CC(=O)C(C2c3ccccc3CCN2C(=O)CCl)C(=O)C1 (stereo not given) | x | -3% | x | -5% | -3
CO[C@@H]1/C=C\O[C@]2(C)Oc3c(C)c(O)c4c(O)c(c(CN5CCN(C)CC5)c(O)c4c3C2=O)NC(=O)/C(C)=C\C=C[C@@H](C)[C@@H](O)[C@H](C)[C@@H](O)C(C)[C@H](OC(C)=O)[C@@H]1C (stereo not given in full) | x | x | x | 3% | x
O=c1c(-c2ccc(Cl)cc2)nc2cncnc2n1Cc1ccccc1Cl | x | -1% | 4% | 11% | x
COC(=O)c1[nH]c(=O)c2ccccc2c1OCc1ccccc1 | -3 | -1% | 3% | -2%[38.3 µM] | 50
CCC(=O)NC(c1ccccc1OC)c1ccc2cccnc2c1O (stereo not given) | 13 | -23% | x | 12% | -100*
Brc1ccc(-c2nc3ccccc3s2)s1 | u | -7% | -2% | 11µM* | 13
CCn1cc(C(C)NC(=O)COc2ccc(Cl)cc2C)c(C)n1 (stereo not given) | 2 | -1% | -3% | 15%[38.3 µM] | -95*

Compound activity: PubChem BioAssay, National Center for Advancing Translational Sciences (NCATS)
